Bioassay records deposited in PubChem BioAssay by National Center for Advancing Translational Sciences (NCATS).
HT1080 IDH1KD tx: toxicity to HT-1080 IDH1 knockdown cells (counter line). 2% of 360,000 active. Potency, µM (doses to about 46.1 µM), for the others: top-dose activity, negative = toxicity, most hits filed as cytotoxic. HT-1080 IDH1 knockdown viability, ATP luminescence, 48 h;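 further: potency means the concentration at half of the fitted maximal effect; 0% = DMSO wells and -100% = cell-free medium wells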
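Assay cells: HT-1080 with IDH1 knockdown, 750 per well, RPMI/5% FBS. Exposure: 48 h at 37 °C following 2 h pre-incubation. Read: CellTiter-Glo luminescence; fitted concentration-response, curve class assigned.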
HT1080NT lethal: kills 2HG-producing HT-1080-NT fibrosarcoma cells | HT-1080-NT fibrosarcoma viability, CellTiter-Glo ATP luminescence, 48 h | Potency, µM (doses to about 46.1 µM), inactives show at the top dose activity, negative = less viability, hits mostly cytotoxic | 1.6% of 360,000 active | AID 686970;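 further: NT is the 2HG producing partner of a matched IDH1 knockdown line; potency means the concentration at half of the fitted maximal effect; 0% = DMSO-treated cells and -100% = media-only wells without cells; nearly all actives have a fitted effect of over 55% in size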
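Viability by CellTiter-Glo luminescence after 48 h compound exposure at 37C of HT-1080-NT cells (750/well, RPMI, 5% FBS). % activity scaled between DMSO wells and medium-only wells, then curve-fitted and categorized by curve class.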
TDP1 cell noCPT: qHTS for Inhibitors of human tyrosyl-DNA phosphodiesterase 1 (TDP1): qHTS in cells in absence of CPT. AID 686978, 2013. 15% of 420,000 active. DT40 Tdp1-/- hTDP1 cells, no CPT, ATP luminescence, 48 h. Potency, µM (series often up to 46.2 µM), for inactives: at the highest dose activity change, negative = growth inhibition, actives largely listed as inhibitors; further: potency means the concentration at half of the fitted maximal effect; nearly all actives have a fitted effect of over 55% in size
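Readout: luminescence from CellTiter-Glo after 30 min in the dark at RT. Cells: DT40 Tdp1-/- with stable hTDP1, 400/well. Exposure: compounds alone, ≥48 hr, 37 °C.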
TDP1 cell CPT: growth inhibition of DT40 Tdp1-/-;hTDP1 cells with camptothecin (screen for TDP1 inhibitors). chicken DT40 Tdp1-/-;hTDP1 cells + 20 nM CPT, ATP luminescence, 48 h. Potency, µM (top dose mostly 46.2 µM), for inactives: top-dose activity change, negative = growth inhibition, actives largely listed as inhibitors. 12% of 420,000 active. AID 686979; further: potency means the concentration at half of the fitted maximal effect; nearly all actives have a fitted effect of over 55% in size
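Chicken DT40 Tdp1-/- cells stably complemented with human TDP1 were seeded at 400 cells/well in medium containing 20 nM camptothecin, exposed to pin-transferred compounds, and grown at 37 °C for at least 48 hr. Viability was read as ATP luminescence.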
IL-1B inflam inh: blocks inflammasome-driven IL-1 beta release. THP-1 LPS/ATP IL-1B secretion, AlphaLISA, 16 h; active compounds read low. activity change, % at 57.5 µM. 4.7% of 360,000 active. AID 743279; in the data active means activity change below about -50%; inconclusive means mostly about -30% to -49%
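Secreted IL-1B measured by AlphaLISA bead assay after 16 h compound exposure of THP-1 cells; compounds (final up to 57.5 uM) added 1 h before LPS (250 ng/mL) and ATP (1.25 mM) stimulation; lower signal means less secretion.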
An asterisk follows results filed as active; ? = inconclusive; nt = no result shown; ! = not confirmed by another sample. Most compounds without a hit are left out; they make up all but 19% or so of the library. Unless noted, the call rests on the fitted dose curve; in most records, active means well fitted curve in the direction sought with a large enough effect; inconclusive means small, poorly fitted or top-dose-only effect, or another doubt; inactive means no such curve, though single readings can be large; an effect the other way counts as inactive or inconclusive. Unless noted, on the % scale 0 is the no-effect control and ±100 the full control effect.

SMILES | HT1080 IDH1KD tx | HT1080NT lethal | TDP1 cell noCPT | TDP1 cell CPT | IL-1B inflam inh
CCC(=NCC1CCCO1)c1c(O)n(-c2ccc(Cl)cc2)c(=O)[nH]c1=O (centres undefined) | -1% | -2% | -4% | -13% | 11
Cn1cc(C=C2C(=O)NC(=O)NC2=O)c2ccccc21 | ? | 3% | -2% | 6% | 11
CNC(C)[C@H](O)c1ccccc1 (some centres undefined) | nt | nt | -11% | -5% | nt
CCN(CC)C(=O)Oc1nnc(SC(C)C)n1-c1ccc(Cl)c(Cl)c1 | -14% | -3% | 23µM* | ? | -21
C[C@H]1O[C@@H](O[C@H]2CC[C@@]3(C)[C@H](CC[C@@H]4[C@@H]3C[C@@H](O)[C@]3(C)[C@@H](C5=CC(=O)OC5)CC[C@]43O)C2)C[C@H](O)[C@@H]1O[C@H]1C[C@H](O)[C@H](O[C@H]2C[C@H](O)[C@H](O[C@@H]3O[C@H](CO)[C@@H](O)[C@H](O)[C@H]3O)[C@@H](C)O2)[C@@H](C)O1 | nt | nt | 0.94µM* | 1.3µM* | nt
COc1ccc2c(c1)NP(=S)(Oc1ccccc1)N2 (centres undefined) | 4% | 8% | 15µM* | ? | 5
CCOC(=O)C1=C(C)N=C2c3ccccc3C(=O)C2C1c1ccc(Cl)cc1 (centres undefined) | ? | ? | ? | ? | -52*
OC[C@@H](O)[C@H]1O[C@@H]2O[C@@H](C(Cl)(Cl)Cl)O[C@@H]2[C@H]1O | nt | nt | -23% | 0% | nt
Cc1cccc(OCCNc2ncccc2[N+](=O)[O-])c1 | 11% | 2% | ? | ? | -6
O=C(NCc1cccnc1)c1ccc(COc2ccc3c(c2)CCC3)o1 | ? | ? | ? | 18µM* | -22
O=C(N/N=C/c1cc(Br)c(Br)s1)c1ccncc1 | -25% | -12% | 9.2µM* | 13µM* | 60
COc1cc2c(cc1OC)-c1c(OC)c(OC)c(OC)c3ccnc(c13)C2=O | 2% | 2% | 3.7µM* | 4.1µM* | ?
Cc1ccccc1CN1C(=O)CN=C(c2ccccc2)c2cc(Cl)ccc21 | nt | nt | 18µM* | ? | nt
CCC(=NCCc1ccccc1)c1c(O)n(C)c(=O)n(C)c1=O | ? | ? | 8.2µM* | ? | -19
COc1ccccc1N1CCN(CCc2c[nH]c3cc4c(cc23)OCO4)CC1 | ? | -9% | 18µM* | 23µM* | ?
Cc1ccsc1CNCCc1ccccc1F | 12% | 7% | 4% | 3% | -28
Cc1cc(Br)cn2c(CC(=O)N3CCCCC3)c(-c3ccc(F)cc3)nc12 | 4% | 3% | 16µM* | ? | 29
C=CCn1c(O)c(C(CC)=NCCN2CCN(C(=S)NC)CC2)c(=O)[nH]c1=O | 11% | 11% | -1% | -5% | 43
OCCN1CCN(CCCN2c3ccccc3Sc3ccc(C(F)(F)F)cc32)CC1 | 23µM* | 13µM* | 18µM* | 16µM* | -57*
CCCCCSc1cc(O)c(C(CNC)C(C)C)cc1OC (centres undefined) | ? | ? | 16µM* | ? | -68*
COC(=O)C1=C(c2cccc(OC)c2OC)C[C@@H]2CC[C@H]1N2C(=O)NCCO | -14% | 0% | 2% | 5% | 12
COC(=O)C1=C(c2ccccc2)C[C@@H]2CC[C@H]1N2C(=O)N1CCC(O)CC1 | 11% | 1% | 6% | -5% | 27
O=C(CCCC1=NS(=O)(=O)c2ccccc2N1)N1CCC2(CC1)OCCO2 | 1% | 2% | -8% | -19% | 38
COc1ccccc1-n1c(-c2ccc(C)cc2)nc2ccccc2c1=O | -16% | -9% | 12µM* | ? | 1
Cc1oc(-c2ccc(Cl)cc2)nc1CN1CCC(C(=O)NCCCN2CCN(c3cccc(Cl)c3)CC2)CC1 | nt | nt | 2.6µM* | 5.2µM* | nt
SMILES | HT1080 IDH1KD tx | HT1080NT lethal | TDP1 cell noCPT | TDP1 cell CPT | IL-1B inflam inh
COc1ccc(C)cc1NC(=O)c1c(C)nn(Cc2ccccc2)c1Cl | -10% | -21% | ? | 5% | -98*
Cc1c2cnn(CC(=O)N3CCC4(CC3)OCCO4)c(=O)c2c(C)n1Cc1ccc(F)cc1 | -3% | 2% | ? | -22% | -2
O=C(Nc1ccc2c(c1)OCO2)c1cccn(Cc2cccc([N+](=O)[O-])c2)c1=O | nt | nt | -24% | -10% | nt
Cc1cccc(N2CCc3c2nc2ccccc2c3N)c1 | -1% | 0% | ? | 15µM* | -91*!
Cc1cc(Cl)ccc1C(=O)C1CCCN(C2CCSCC2)C1 (centres undefined) | -27% | -17% | 21µM* | 26µM* | -28
Cc1ccc(C(O)(C(=O)OC(C)C)C(O)c2ccccc2)cc1 (centres undefined) | 4% | -3% | ? | -20% | -21
CC[C@@H](CO)NC(=O)[C@H]1C=C2c3cccc4c3c(cn4C)C[C@H]2N(C)C1 | nt | nt | 13µM* | 8.4µM* | nt
CCCNc1nc(-c2cc(C(=O)Nc3ccccc3)on2)cc(C(C)C)n1 | -3% | -1% | ? | ? | -101*
COC(=O)c1ccccc1OP(=O)(c1cccc([N+](=O)[O-])c1)c1cccc([N+](=O)[O-])c1 | 18% | 23% | -1% | 2% | 8
